Rows were chosen to be rich in hits. Some 1.4% of all compounds tested hit in one or more screens of this group.
HTT ATP protect: qHTS Multiplex Assay to Identify Dual Action Probes in a Cell Model of Huntington: Cytoprotection (ATP) | PC12 HTT-Q103 induced, cytoprotection, ATP luminescence, 40 h | Potency, µM (highest dose often 56.4 µM), for inactives: cytoprotection (ATP increase), actives largely listed as activators | AID 1471, 2008 | hit rate 0.14% among 230,000; further: % of control where 0% means no effect; nearly all actives have a fitted effect of over 45% in size
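Quantitative HTS on tebufenozide-induced (100 nM) PC12 cells expressing HTTQ103 exon 1–GFP; compounds tested as a concentration series; survival measured via cellular ATP.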
HttQ103 aggreg: qHTS Multiplex Assay to Identify Dual Action Probes in a Cell Model of Huntington: Aggregate Formation (GFP) | PC12 HttQ103-GFP aggregates, Acumen cytometry, 40 h | Potency, µM (titrated, usually from 46.1 µM), for the others: at the top dose activity change, negative = inhibition, most hits filed as inhibitors | hit rate 1.1% among 220,000 | AID 1688, 2009; further: on the % scale 0 is the no-effect control and ±100 the full control effect; nearly all actives have a fitted effect of over 60% in size
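Read-out: GFP aggregate count by laser scanning cytometer (488 nm excitation, 500-530 nm emission, 1–25 µm objects >6 SD above background). Cells: PC12, inducible HTTex1-Q103-GFP, 100 nM tebufenozide; compounds titrated.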
ERK EGF block: qHTS Assay for Inhibitors of the ERK Signaling Pathway using a Homogeneous Screening Assay; Stimulation with EGF. Potency, µM (highest dose often 11.5 µM), for inactives: at the top dose activity change, negative = inhibition, hits mostly inhibitors. AID 1454, 2008. hit rate 0.41% among 130,000. HEK293-V1b, EGF-stimulated phospho-ERK AlphaScreen;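 further: plate controls were stimulated vehicle wells for no effect and unstimulated vehicle basal for full effect; nearly all actives have a fitted effect of over 55% in size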
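Homogeneous cell-based phospho-ERK assay: HEK293/V1b cells in 1% FBS, compound 30 min then EGF 5 min, AlphaScreen luminescence. Activity normalized between DMSO and 25 nM EGF controls; AC50 from Hill modelling.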
Numbers without * were called inactive; ? = inconclusive; / = no result shown; [ ] = another dose, or the depositor's remark. The call rests on the fitted dose curve; in most records, active means well fitted curve in the direction sought with a large enough effect; inconclusive means small, poorly fitted or top-dose-only effect, or another doubt; inactive means no such curve, though single readings can be large; an effect the other way counts as inactive or inconclusive. Potency means the concentration at half of the fitted maximal effect.

SMILES | HTT ATP protect | HttQ103 aggreg | ERK EGF block
O=C1/C(=C/c2ccco2)SC(=S)N1C1CCS(=O)(=O)C1 (configuration not stated) | -98%[10 µM] | 4.5µM* | 5%
O=C(CS(=O)Cc1ccco1)NCC=CCOc1cc(CN2CCCCC2)ccn1 (configuration not stated) | 15% | 4% | /
COc1ccc2[nH]cc(CCNc3ncnc4ccc(-c5ccc6c(c5)OCO6)cc34)c2c1 | -259% | / | /
Nc1ccccc1C(=O)NNC1=C(C(=O)C(F)(F)F)CCC1 | 7%[10 µM] | -26%[9.22 µM] | 7%[57.5 µM]
Cc1occc1C(=O)N1CCN(C(c2ccccc2)c2ccccc2)CC1 | -17%[10 µM] | 20µM* | /
CC1(OC(=O)C2CCCC2)C(=O)C=C2C=C(C3CC3)OC=C2C1=O (configuration not stated) | -9% | / | -1%
C=C[C@@H](C1=CC(=O)C(OC)=C(OC)C1=O)c1ccccc1 | ? | / | 3%
COC(=O)c1ccc(C(NC(=O)OCc2ccccc2)/C(C)=C/[C@@H](C)C(=O)N(C)Cc2cccnc2)cc1 (some centres not stated) | -11% | / | 7%
CC(C)(C)C1CCC2(CC1)C(C#N)=C(SCC(=O)NC1CCCCC1)NC(=O)C2C#N (configuration not stated) | -37%[0.074 µM] | 11µM* | /
O=C(NCc1cccc(Cl)c1)c1cc(COc2ccc3ncccc3c2)on1 | -2%[10 µM] | -4%[9.22 µM] | ?
Cc1cnc(C(=O)O)c[n+]1[O-] | 0% | 3% | /
CCS(=O)(=O)Nc1ccccc1C(N)=O | 1%[10 µM] | 4% | -12%
Cc1ccc2cccnc2c1 | 6.3µM* | / | /
Cc1ccn(CC(=O)N/N=C/c2cc([N+](=O)[O-])ccc2O)n1 | / | 6.3µM* | -1%
CCC(=O)NC(=S)NNC(=O)c1ccc(NC(=O)c2ccccc2)cc1 | -15% | -6% | 2%[57.5 µM]
CCSCCc1nnc(NC(=O)Nc2cccc(C(F)(F)F)c2)s1 | -11%[1.9 µM] | 11µM* | -9%
CCOC(=O)C(CS)NCCN[C@@H](CS)C(=O)OCC (some centres not stated) | 2% | 17% | /
COc1ccc2c(c1)c(C(C)=O)c(C)n2-c1ccccc1 | -3%[10 µM] | ? | /
C=CCOC(=O)N[C@H](c1ccccc1)C(C(C)=O)C(C)=O | -12% | / | -9%
Cc1cc(C)n(-c2nc(Nc3ccccc3C(F)(F)F)nc(-n3nc(C)cc3C)n2)n1 | 11%[1.9 µM] | 10µM* | ?
CCn1c(C)nc2cc(S(N)(=O)=O)ccc21 | 6%[10 µM] | 9%[9.22 µM] | 0%
COc1ccc(NC(=O)N2CC3(CCN(C(=O)c4ccncc4)CC3)C2)cc1 | -9% | / | 2%
O=C(O)C1CCCN1C(=O)Nc1ccc(F)cc1 (configuration not stated) | 9% | 0% | /
Cc1ccc(SCc2ccc(C(=O)N3CCCC3)cc2)cc1 | -40% | 11µM* | 2%
Cc1ccc(CCNC(=O)CN(C)S(=O)(=O)c2cnc[nH]2)cc1 | -17%[10 µM] | -14% | -7%
SMILES | HTT ATP protect | HttQ103 aggreg | ERK EGF block
C=CCNc1nc2c(c(=O)n(C)c(=O)n2C)n1CCCCCC | -42%[10 µM] | ? | /
CCN1/C(=C2\SC(=S)N(Cc3ccccc3)C2=O)Sc2ccccc21 | 27%[10 µM] | 5% | -3%
COC(=O)c1cccc(OCC(O)Cn2ccnc2)c1 (configuration not stated) | 7%[0.074 µM] | -7% | /
O=C(NNC(=S)Nc1cccc(C(F)(F)F)c1)c1ccc(Cl)cc1Cl | 5%[10 µM] | 11µM* | 1%
CC(C)CO/N=C1/C[C@@H](O)[C@@H](O)[C@@H]2[C@@H]3C(=O)N(C(C)(C)C)C(=O)[C@H]3CC[C@H]12 | -1%[10 µM] | / | /
CN1/C(=C\C=C2/SC(=S)NC2=O)C(C)(C)c2ccccc21 | -5%[10 µM] | -21%[9.22 µM] | 25µM*
O=C(c1cc(Br)ccc1O)c1cc(Br)ccc1O | 3%[10 µM] | / | /
NC[C@@H]1O[C@H](OC2[C@@H](CO)O[C@@H](OC3[C@H](O)[C@H](N)C[C@H](N)[C@H]3OC3O[C@H](CO)[C@@H](O)[C@H](O)[C@@H]3N)[C@H]2O)C(N)[C@H](O)[C@@H]1O (some centres not stated) | 4% | 6% | /
O=C(COc1ccc([N+](=O)[O-])cc1)Nc1ccc(C(=O)NCc2cccnc2)cc1 | -152% | 3.5µM* | /

Screening results (PubChem)
